From PubChem
HT1080NT lethal = kills 2HG-producing HT-1080-NT fibrosarcoma cells; HT-1080-NT fibrosarcoma viability, CellTiter-Glo ATP luminescence, 48 h; Potency, µM (doses to about 46.1 µM), for inactives: at the highest dose activity, negative = less viability, hits mostly cytotoxic; 1.6% of 360,000 active; AID 686970;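 further: NT is the 2HG producing partner of a matched IDH1 knockdown line; potency means the concentration at half of the fitted maximal effect; 0% = DMSO-treated cells and -100% = media-only wells without cells; nearly all actives have a fitted effect of over 55% in size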
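Compounds were tested in concentration-response format on HT-1080-NT cells for 48 hours at 37 degrees C. Cell viability came from CellTiter-Glo luminescence; curves were classified by r2, response magnitude and activity.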
HT1080 IDH1KD tx = toxicity to HT-1080 IDH1 knockdown cells (counter line) | HT-1080 IDH1 knockdown viability, ATP luminescence, 48 h | Potency, µM (top dose mostly 46.1 µM), without a hit: top-dose activity, negative = toxicity, usual class: cytotoxic | 2% of 360,000 active | AID 686971;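 further: potency means the concentration at half of the fitted maximal effect; 0% = DMSO wells and -100% = cell-free medium wells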
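Luminescent ATP read-out (CellTiter-Glo, 10 min at room temperature) after 48 h compound exposure at 37 °C gave viability of IDH1-knockdown HT-1080 cells. Activity was normalised to DMSO and cell-free wells, then fitted as concentration-response curves.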
ALOX12 inh = ALOX12 (human) lipoxygenase inhibition. P18054. purified 12hLO, xylenol orange hydroperoxide absorbance. Potency, µM (doses to about 108 µM), inactives show top-dose activity change, negative = inhibition, usual class: inhibitors. 1.1% of 580,000 active. AID 1671190; further: potency means the concentration at half of the fitted maximal effect
Target sequence (P18054 whole entry, looked up): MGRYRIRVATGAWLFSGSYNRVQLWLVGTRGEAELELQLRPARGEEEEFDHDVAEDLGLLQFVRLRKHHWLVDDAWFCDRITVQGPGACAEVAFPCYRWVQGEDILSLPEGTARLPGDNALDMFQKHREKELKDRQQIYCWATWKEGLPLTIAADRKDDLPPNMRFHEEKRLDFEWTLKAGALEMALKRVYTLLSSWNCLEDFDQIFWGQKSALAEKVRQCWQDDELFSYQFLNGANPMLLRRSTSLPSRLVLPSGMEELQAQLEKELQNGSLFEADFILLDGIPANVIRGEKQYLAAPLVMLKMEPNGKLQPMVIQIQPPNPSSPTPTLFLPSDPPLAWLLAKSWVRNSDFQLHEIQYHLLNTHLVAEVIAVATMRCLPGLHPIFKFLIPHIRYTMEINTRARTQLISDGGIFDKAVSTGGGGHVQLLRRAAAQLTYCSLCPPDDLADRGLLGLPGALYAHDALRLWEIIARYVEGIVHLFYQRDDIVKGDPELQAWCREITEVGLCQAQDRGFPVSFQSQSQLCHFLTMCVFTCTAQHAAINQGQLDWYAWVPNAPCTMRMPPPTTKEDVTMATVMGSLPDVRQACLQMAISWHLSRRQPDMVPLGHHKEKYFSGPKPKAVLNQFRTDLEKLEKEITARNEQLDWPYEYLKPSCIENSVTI
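Hydroperoxide product was detected by ferrous iron/xylenol orange as the 573 to 405 nm absorbance ratio. Arachidonic acid at 40 uM (final) was turned over for 30 min at room temperature by 150 nM human 12hLO, pH 7.0 Hepes buffer, after 15 min compound preincubation.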
TDP1 cell noCPT = qHTS for Inhibitors of human tyrosyl-DNA phosphodiesterase 1 (TDP1): qHTS in cells in absence of CPT. DT40 Tdp1-/- hTDP1 cells, no CPT, ATP luminescence, 48 h. Potency, µM (series often up to 46.2 µM), for inactives: at the top dose activity change, negative = growth inhibition, usual class: inhibitors. 15% of 420,000 active. AID 686978, 2013; further: potency means the concentration at half of the fitted maximal effect; nearly all actives have a fitted effect of over 55% in size
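Stably hTDP1-transfected Tdp1-null chicken DT40 cells were treated with library compounds minus camptothecin and grown for at least 48 hr at 37 °C, after which cellular ATP was quantified by luminescence.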
IL1B secr inh = inflammasome signaling inhibition, IL-1 beta readout | THP-1 LPS/ATP IL-1B secretion, AlphaLISA, 16 h; stronger effect = lower value | activity change, % at 57.5 µM | 4.7% of 360,000 active | AID 743279; in the data active means activity change below about -50%; inconclusive means mostly about -30% to -49%
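THP-1 cells pretreated 1 hr with compounds (up to 57.5 uM final), then stimulated with LPS (250 ng/mL final) plus ATP (1.25 mM final); secreted IL-1B measured by AlphaLISA after 16 hr, decreased signal indicating inhibition.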
DT40 TDP1 CPT = growth inhibition of DT40 Tdp1-/-;hTDP1 cells with camptothecin (screen for TDP1 inhibitors); chicken DT40 Tdp1-/-;hTDP1 cells + 20 nM CPT, ATP luminescence, 48 h; Potency, µM (top dose mostly 46.2 µM), inactives show top-dose activity change, negative = growth inhibition, actives largely listed as inhibitors; 12% of 420,000 active; AID 686979; further: potency means the concentration at half of the fitted maximal effect; nearly all actives have a fitted effect of over 55% in size
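Chicken DT40 Tdp1-/- cells complemented with human TDP1, 400 cells/well, exposed to compounds plus 20 nM camptothecin for at least 48 h at 37 C; viability read as ATP content by CellTiter-Glo luminescence.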
Numbers without * were called inactive; i = inactive; ? = inconclusive; . = not tested or not shown; ! = not confirmed by another sample; [ ] = dose if it differs, or a comment. Only a selection was taken, and hits are over-represented in it overall. Unless noted, the call rests on the fitted dose curve; in most records, active means well fitted curve in the direction sought with a large enough effect; inconclusive means small, poorly fitted or top-dose-only effect, or another doubt; inactive means no such curve, though single readings can be large; an effect the other way counts as inactive or inconclusive. Unless noted, on the % scale 0 is the no-effect control and ±100 the full control effect.

SMILES	HT1080NT lethal	HT1080 IDH1KD tx	ALOX12 inh	TDP1 cell noCPT	IL1B secr inh	DT40 TDP1 CPT
CC(=O)NN1C(=O)/C(=C/c2ccc(Br)o2)SC1=S	3%	0%	?	?	-8	?
O=C(c1ccc(F)cc1)N1CCn2c(nn(-c3ccncc3)c2=O)C1	.	.	13%	.	.	.
O=C(NCc1ccc(Cl)cc1)c1cnc2sc(N3CCCC3)nn2c1=O	.	.	-14%	?	.	?
CC(C)Oc1cccc(C2CC(=O)Nc3cc4c(cc32)OCO4)c1 (configuration not stated)	.	.	?	2.6µM*	.	2.6µM*
COc1ccc(NC(=O)CN2C(=O)C(=O)c3ccccc32)c(OC)c1	.	.	-5%	6.5µM*	.	4.1µM*
CC(=O)c1cccc(NC(=O)CCS(=O)(=O)c2ccc(Br)s2)c1	12%	5%	-5%	?	121	7%
OCCOCCn1c(C2CCCN2c2nc(-c3ccc(F)cc3)cs2)nc2cc(Cl)c(Cl)cc21 (configuration not stated)	?	?	-5%	21µM*	-54*	?
COC(=O)c1cc2oc(C)cc2n1CC(=O)Nc1ccc(C(C)C)cc1	.	.	7%	21µM*	.	7.3µM*
CC[C@H]1CN(S(=O)(=O)c2c(C)noc2C)CC[C@H]1CC(=O)Nc1nccs1	.	.	-3%[176 µM]	.	.	.
CC(=O)c1ccc(N2CCN(C(=O)Cc3ccccc3)CC2)c(F)c1	0%	1%	0%	?	30	?
CCc1cccc(C)c1NC(=S)NCCc1c(C)[nH]c2ccc(C)cc12	-12%	-20%	?	21µM*	53	10µM*
CCCS(=O)(=O)c1c(S(=O)(=O)CCC)c2ccc(C(N)=O)cn2c1C(=O)c1ccc(OC)cc1	-3%	-20%	-10%	-25%	23	12%
O=C(NCc1ccccc1)C(C1CC1)n1c(Cc2cc(F)cc(F)c2)nc2ccccc21 (configuration not stated)	-2%	-13%	0%	18µM*	-9	?
COc1ccc(C2CCCN2C(=S)Nc2ccccc2C)cc1OC (configuration not stated)	28%	-3%	9%	?	24	-19%
COc1ccc(-c2ccc3nccn3c2)cc1	9%	3%	-15%	?	0	-19%
CC(C)(C)OC(=O)N1CCC(c2c(C(=O)O)cnn2-c2ccccc2Cl)CC1	12%	1%	20%	-11%	17	-10%
COc1cc(/C=C/C(=O)Nc2ccc(C)cc2)cc(OC)c1OC	-4%	-8%	-2%	16µM*	15	?
COCCNC(=O)C1CCCN1c1nc2ncccc2o1 (configuration not stated)	.	.	-11%[176 µM]	.	.	.
CCC1=NN(C(=O)c2ccc(Cl)cc2)C(O)(c2ccccc2)C1 (configuration not stated)	-12%	-8%	-8%	?	-8	23µM*
COCCCNC(=O)c1cnc2sc(N3CCCCC3)nn2c1=O	.	.	-6%	-12%	.	-7%
O=C(COc1ccc(Cl)cc1)N/N=C/c1cccc2cccnc12	-20%	?	2%	18µM*	i	?
Cc1ccc([N+](=O)[O-])cc1Nc1nc(N2CCOCC2)nc(N2CCOCC2)n1	16%	1%	2%	-22%	-21	4%
NC(N)=N/N=C/c1ccc(OCc2ccccc2Cl)cc1	13µM*	16µM*	?	13µM*	-103*	15µM*
CCOc1cccc(C(=O)Nc2cc(C)c(O)c(-c3nc4ncccc4o3)c2)c1	.	.	-2%	-11%	.	-6%
Cc1noc(C)c1CSc1nc2ccccc2[nH]1	17%	3%	-6%	-4%	-2	-7%
SMILES	HT1080NT lethal	HT1080 IDH1KD tx	ALOX12 inh	TDP1 cell noCPT	IL1B secr inh	DT40 TDP1 CPT
CCN1C(=O)/C(=C2/C=Cc3cc(C)ccc3N2CC)N(C)C1=S	-24%	-20%	-12%	21µM*	?	23µM*
O=C(O)c1coc(CN2C[C@@H](C(=O)O)[C@H](C3CC3)C2)n1	.	.	50%	.	.	.
Cc1c(C)n(Cc2ccccc2)c2ncnc(N)c12	-7%	-14%	-3%	23µM*	-6	15µM*
COc1ccc(NC(=O)CN2CCCCC2)c([N+](=O)[O-])c1	0%	3%	-22%[57.4 µM]	13µM*	?	13µM*
CCC(=O)N1CCN(c2nc3c(s2)CC(C(=O)N2CCC(C)CC2)CC3)CC1 (configuration not stated)	.	.	15%	.	.	.
Cc1ccc(S(=O)(=O)N2CCC(=O)N(C(COCc3ccc(Cl)cc3)Cc3ccccc3)CC2)cc1 (configuration not stated)	2%	1%	-8%	16µM*	6	?
O=C(Nc1ccc(C(=O)N2CCC(O)(c3ccc(Cl)c(C(F)(F)F)c3)CC2)cc1)c1ccc(Br)o1	-17%	-8%	?	18µM*	-61*	?
CS(=O)(=O)c1ccc(Cl)c(NC(=O)c2cccc(-n3cnnn3)c2)c1	-11%	-5%	?	?	4	-21%
COC(=O)c1c(NC(C)=O)sc(Cc2ccccc2)c1C	-5%	-17%	0%[57.4 µM]	-27%	28	-25%
COc1ccc(CCNS(=O)(=O)c2ccc(N3CCCC3=O)cc2)cc1	-8%	-6%	0%	21µM*	-3	21µM*
COc1cc2ccc(=O)oc2c(O)c1O	-1%	-9%	50%	?	50	21µM*!
COc1ccc(OC)c(S(=O)(=O)Nc2cccc3c(O)cccc23)c1	-2%	-13%	?	?	5	21µM*
CC(C)(C)c1ccc(CC(=O)N2CCC2(C)C(=O)NS(=O)(=O)Cc2ccccc2)cc1 (configuration not stated)	15%	2%	-53%	-6%	21	-15%
O=c1c2cc(Cl)ccc2ncn1Cc1ncc(-c2ccccc2)o1	.	.	13%	.	.	.
CCCCn1nc(NC(=O)c2cccs2)c2cc3cc(OC)ccc3nc21	?	?	-29%	23µM*	4	18µM*
Cc1ccc(-c2ccnc3nc(-n4cccc4)nn23)o1	4%	?	-11%	21µM*	28	15µM*
